# Screening data: PubChem, National Center for Advancing Translational Sciences (NCATS)
# BRCA1 expr up: BRCA1 expression activation; 380,000 tested, 1.1% active; MCF7-BRCA1-FFLuc reporter, luminescence, 48 h; response scale: scaled: vehicle 0%, 10 µM genistein 100%; AID 624202; Potency, µM (series often up to 46.1 µM), without a hit: at the highest dose activation, most hits filed as activators; further: potency means the concentration at half of the fitted maximal effect; nearly all actives have a fitted effect of over 80% in size
#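 First, MCF7-BRCA1-FFLuc cells (2000/well) attach for 2 h; next, compounds are pin-added and incubated 48 h at 37 °C; finally, luciferase reagent is added and luminescence read after 15 min.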
# IL2 activator: IL-2 activation. IL-2 activation reporter assay, cell-based qHTS; stimulated with anti-CD3/CD4/CD28 beads; in transgenic mouse T cells. activation, % (series mostly up to about 46 µM). 360,000 tested, 0.065% active. AID 652025; in the data active means activation above about 50%; inconclusive means mostly about 30% to 49%; further: 0% is about no effect
#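 Unstimulated transgenic mouse T cells, 750 per well, received compound and, after 60 minutes, anti-CD3/anti-CD4 bead plus anti-CD28 stimulation. EGFP and DsRed were quantified after 18 hours.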
# BCR signal inh: chronic active BCR signaling inhibition | ABC-DLBCL IkBa-CBG/CBR reporter, luminescence ratio, 4 h | Potency, µM (doses to about 46.1 µM), inactives show top-dose activity change, negative = inhibition, usual class: inhibitors | 340,000 tested, 0.05% active; active means well fitted inhibition curve with a large enough effect in the signal ratio, with a control signal flat, not every such curve was filed as active; inconclusive means small, poorly fitted or top-dose-only effect, or effect the other way, or a change in a side signal; the % refers to the signal ratio;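 further: potency means the concentration at half of the fitted maximal effect; plate controls were basal doxycycline-induced cells for no effect and cells given 10 µM MG132 for full effect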
#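 TMD8 human ABC-DLBCL cells with doxycycline-inducible IκBα–green luciferase fusion and unfused red luciferase, in 0.5% FBS medium; compounds up to 46 uM, 4 h at 37C. Green/red luminescence ratio, filter-overlap corrected, fitted to concentration-response curves.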
# a7 integrin act: activates integrin-mediated alleviation for muscular dystrophy; alpha7betagal myoblasts, beta-gal FDG fluorescence, 48 h; Potency, µM (doses to about 38.3 µM), for inactives: at the top dose activation, actives largely listed as activators; 350,000 tested, 0.064% active; AID 624291;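 further: potency means the concentration at half of the fitted maximal effect; 100% = response of the positive control SU9516; nearly all actives have a fitted effect of over 60% in size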
#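 Alpha7betagal+/- myoblasts (passage 13) were plated 16-24 hr, then exposed to compounds (1:260 dilution of DMSO stock) for 48 hours at 37C. After MPER lysis, β-galactosidase reporter activity was read as FDG fluorescence (ex 480/em 540) after 30 minutes.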
# N370S GC mod: N370S glucocerebrosidase modulation, Gaucher chaperone candidate; P04062; 330,000 tested, 0.092% active; N370S GC spleen homogenate, 4MU-glucoside fluorescence; Potency, µM (doses to about 59.4 µM), without a hit: top-dose activity change, negative = inhibition, actives largely listed as inhibitors;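 further: potency means the concentration at half of the fitted maximal effect; 0% = full enzyme activity and -100% = no enzyme basal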
# Nrf2 activator: activators of Nrf2 (ARE) signaling. 410,000 tested, 0.31% active. AREc32 ARE-luciferase reporter (MCF7-derived line), luminescence, 24 h. Potency, µM (top dose mostly 46.1 µM), for the others: at the top dose activation, usual class: activators; further: potency means the concentration at half of the fitted maximal effect; % of control where 0% means no effect; nearly all actives have a fitted effect of over 65% in size
#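 Quantitative high-throughput format: AREc32 reporter cells, 1000 per well, received compound by pin transfer and were incubated 24 hr at 37 deg C, 5% CO2, before Steady-Glo luminescence detection.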
# * = called active by the depositor; ? = inconclusive; · = no result shown; [ ] = remark or other dose. This is a sample that favours compounds with a hit; in the whole collection about 1.4% have one here. Unless noted, the call rests on the fitted dose curve; in most records, active means well fitted curve in the direction sought with a large enough effect; inconclusive means small, poorly fitted or top-dose-only effect, or another doubt; inactive means no such curve, though single readings can be large; an effect the other way counts as inactive or inconclusive.
SMILES,BRCA1 expr up,IL2 activator,BCR signal inh,a7 integrin act,N370S GC mod,Nrf2 activator
CN1CCCN(Cc2nc(-c3ccc(Cl)cc3)no2)CC1,13µM*,-1,8%,-48%,-2%,2%
O=C(CSc1ccc(-c2cccs2)nn1)N1CCCCCC1,13µM*,0,14%,-6%,-2%,6%
CC(/C=C/C(=O)c1ccc(C)cc1)=C\c1ccccc1,-17%,-2,8%,-7%,9%,11µM*
OCCc1ccc(NCCc2cccs2)cc1,8.9µM*,0,·,·,·,0%
Cc1cc(C)c2oc(-c3ccc(C)c(NC(=O)/C=C/c4ccco4)c3)nc2c1,-45%,·,·,·,·,5.6µM*
CCOc1ccc(N(CC(=O)Nc2ccc(OC)cc2)S(=O)(=O)c2c(C)[nH]c(=O)[nH]c2=O)cc1,-6%,-2,0%,?,?,0%
O=C(CSCc1ccccc1)N1CCN(c2ccc(F)cc2)CC1,26%,-2,?,7%,-18%,1%
CC(=O)c1sc(N/N=C\c2ccc(Br)cc2)nc1C,3.5µM*,17,-2%,-33%,-6%,20%
O=C(Nc1ccc(NC(=O)C2CC2)cn1)c1ccccc1Cl,13µM*,1,?,-8%,-1%,0%
CC(=O)c1cnc(Nc2cccc(Cl)c2Cl)s1,10µM*,1,-2%,-3%,3%,25%
CCOC(=O)c1cc(CC)sc1NC(=O)COc1ccccc1C,·,·,·,·,·,-1%
COc1ccc(-c2csc(NC(=O)CC(C)C)n2)cc1,8.9µM*,-3,0%,-5%,-2%,0%
Fc1ccc(/C=N/Nc2nccnc2Cl)cc1,10µM*,0,-2%,4%,-14%,29%
O=C1CCCC2=C1C(c1ccc(Cl)cc1)N=C(Nc1nc3ccccc3o1)N2 (centres undefined),-7%,·,·,·,·,·
S=c1[nH]cnc2sc(-c3ccccc3)cc12,11µM*,-1,?,-4%,-7%,2%
Cc1ccc(C(=O)O/N=C(\N)c2cccc([N+](=O)[O-])c2)cc1,3.2µM*,5,?,6%,7%,?
CC[C@H](C)Cc1cn([C@@H](CCCN=C(NC(=O)OC(C)(C)C)NC(=O)OC(C)(C)C)C(=O)NCCCCCCCCCCC(=O)N2CCN(C(=O)OC(C)(C)C)CC2)nn1,-39%,-4,-4%,-32%,16µM*,-4%
CCC(C)/C=C/C1=CC2=C(Cl)C(=O)C3(C)OC(=O)C(C(=O)C(C)C(C)O)C3C2=CO1 (centres undefined),-8%,2,?,-11%,24%,7%
O=C(COc1ccc2c(c1)OCO2)Nc1nncs1,0%,1,?,7%,-4%,0%
N#C/C(=C/c1ccc(N2CCCCCC2)o1)c1ccc(F)cc1,-79%,3,·,-39%,·,25%
Cc1ccc2nc(SCc3nc4ccccc4c(=O)[nH]3)[nH]c2c1,4µM*,1,15%,4%,7%,?
CCn1c(C)nc2cc(C(=O)NNC(=S)Nc3ccc(F)cc3)ccc21,10µM*,-1,?,27%,12%,0%
Oc1[nH]c(N=C2N=c3ccccc3=N2)c2ccccc12,-59%,-4,?,9%,6%,5.6µM*
CCOC(=O)C1CCCN(C(=O)c2cccc(OC(F)(F)F)c2)CC1 (centres undefined),0%,0,·,·,·,0%
COc1ccc(C2=NN(C(=O)CCC(=O)O)C(c3cccs3)C2)cc1 (centres undefined),4%,-1,27%,6%,9%,1%
O=C(CNC(=O)c1ccccc1F)Nc1ccc2c(c1)OCO2,7.9µM*,-1,-6%,?,·,0%
CCC(=O)NC(c1ccc(C)cc1)c1cc([N+](=O)[O-])c2cccnc2c1O (centres undefined),-96%,147*,8%,19%,-4%,0%
Cc1nn(C)c(N)c1[N+](=O)[O-],-3%,0,0%,?,1%,0%
